According to the supplement of paper PMC12669032:
A number with no mark means an inactive call.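 The calls were made as follows: active = AUC reduced over 20% with Padj below 0.05 in at least 2 of 3 replicates; inactive = otherwise.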

What was measured:
Test in all cases: growth AUC relative to DMSO control (median of replicates) (fraction); higher = more growth (less inhibition), active = hit call of the paper
Settings in all cases: 20 µM; 24 h
Akkermansia muciniphila = test system: Akkermansia muciniphila
Method in brief: (§1)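 For each compound at 20 µM (1% DMSO), gut bacterial monocultures seeded at OD600 0.05 grew anaerobically in mGAM at 37 °C in round-bottom 96-well plates. Hourly OD600 readings over 24 h gave growth curves whose minimum OD was set to 0. Area under these curves was normalised to the plate median of solvent-only wells, or to row and column medians on the industrial chemical plate. Values are medians of three biological replicates grown on separate days.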

Bacteroides caccae = test system: Bacteroides caccae
Method in brief: as §1

Bacteroides clarus = test system: Bacteroides clarus
Method in brief: as §1

Bacteroides dorei = test system: Bacteroides dorei
Method in brief: as §1

Bacteroides stercoris = test system: Bacteroides stercoris
Method in brief: as §1

[1] = test system: Bacteroides thetaiotaomicron
Method in brief: as §1

Bacteroides uniformis = test system: Bacteroides uniformis
Method in brief: as §1

[2] = test system: Bifidobacterium longum subsp. longum
Method in brief: as §1

Clostridium difficile = test system: Clostridium difficile
Method in brief: as §1

Collinsella aerofaciens = test system: Collinsella aerofaciens
Method in brief: as §1

| SMILES | growth AUC (Akkermansia muciniphila) | growth AUC (Bacteroides caccae) | growth AUC (Bacteroides clarus) | growth AUC (Bacteroides dorei) | growth AUC (Bacteroides stercoris) | growth AUC [1] | growth AUC (Bacteroides uniformis) | growth AUC [2] | growth AUC (Clostridium difficile) | growth AUC (Collinsella aerofaciens) |
| --- | --- | --- | --- | --- | --- | --- | --- | --- | --- | --- |
| O=C(O)COc1ccccc1 | 0.969 | 0.918 | 0.989 | 0.944 | 1.05 | 1.02 | 1 | 1.11 | 0.988 | 0.885 |
| COP(=O)(OC)Oc1ccc(SC)c(C)c1 | 0.861 | 0.994 | 0.978 | 1.03 | 0.981 | 0.979 | 0.982 | 1 | 0.999 | 0.993 |
| O=C(O)COc1nc(Cl)c(Cl)cc1Cl | 1.13 | 0.874 | 0.989 | 0.94 | 1.19 | 1 | 0.993 | 1.04 | 0.963 | 0.99 |
| Cc1ccccc1CO[C@@H]1C[C@@]2(C(C)C)CC[C@]1(C)O2 (mixture of isomers) | 1.08 | 0.955 | 0.967 | 0.977 | 1.02 | 1.01 | 0.997 | 1.03 | 1.04 | 1.01 |
| CC1COC(Cn2cncn2)(c2ccc(Oc3ccc(Cl)cc3)cc2Cl)O1 (stereo not given) | 1.03 | 0.868 | 0.898 | 0.91 | 1.12 | 0.854 | 0.839 | 0.938 | 0.881 | 0.977 |
| CSc1nc(NC(C)C)nc(NC(C)C)n1 | 0.876 | 1.02 | 0.976 | 1.01 | 0.95 | 0.949 | 0.983 | 1.08 | 1.02 | 1.04 |
| CCOP(=S)(OCC)Oc1nc(Cl)n(C(C)C)n1 | 1.04 | 0.932 | 1.02 | 1.01 | 1.14 | 1.01 | 0.972 | 0.964 | 0.982 | 1.02 |
| CCCCCCCCCCCCCN1CC(C)OC(C)C1 (stereo not given) | 0.931 | 0.969 | 1 | 1.01 | 1.03 | 0.993 | 0.982 | 0.908 | 0.923 | 0.941 |
| O=C(NC(=O)c1c(F)cccc1F)Nc1ccc(Cl)cc1 | 1.14 | 1.01 | 0.996 | 0.998 | 0.974 | 0.997 | 1.01 | 0.954 | 1.01 | 0.955 |
| O=C(NC(=O)c1c(F)cccc1F)Nc1ccc(OC(F)(F)C(F)OC(F)(F)F)c(Cl)c1 (stereo not given) | 0.979 | 0.991 | 1.01 | 1.03 | 0.982 | 0.974 | 0.997 | 1 | 0.985 | 0.971 |
| COc1cc(C)c(C(=O)c2c(OC)ccc(Br)c2C)c(OC)c1OC | 1.05 | 1 | 0.959 | 0.992 | 0.958 | 0.951 | 0.91 | 0.885 | 1.03 | 0.956 |
| Clc1ccc(Cl)c(Cl)c1Cl | 0.865 | 0.985 | 0.958 | 1.02 | 1.04 | 0.992 | 0.996 | 0.99 | 1 | 0.982 |
| CCc1ccc(C(=O)NN(C(=O)c2cc(C)cc(C)c2)C(C)(C)C)cc1 | 0.924 | 1.03 | 0.993 | 0.987 | 0.875 | 0.976 | 0.955 | 0.911 | 0.965 | 1 |
| CO/C=C(/C(=O)OC)c1ccccc1COc1cccc(C(F)(F)F)n1 | 0.949 | 0.984 | 0.945 | 0.995 | 0.91 | 0.936 | 0.927 | 0.983 | 1.01 | 0.978 |
| Nc1nc(N)nc(N)n1 | 0.956 | 1.02 | 0.881 | 1.03 | 0.792 (active) | 0.968 | 0.972 | 1.15 | 0.989 | 1.03 |
| CCC(C)(C)C(=O)OC1=C(c2ccc(Cl)cc2Cl)C(=O)OC12CCCCC2 | 1.03 | 1 | 0.975 | 0.976 | 0.978 | 0.946 | 0.911 | 0.99 | 0.973 | 0.987 |
| Fc1ccc(Oc2ccnc3cc(Cl)cc(Cl)c23)cc1 | 0.94 | 0.899 | 0.918 | 1.05 | 0.806 | 0.887 | 0.875 | 0.905 | 1.08 | 0.967 |
| O=C1OCC2C1C1(Cl)C(Cl)=C(Cl)C2(Cl)C1(Cl)Cl (stereo not given) | 1.09 | 0.965 | 0.991 | 0.987 | 0.871 | 1.04 | 1.01 | 1.06 | 0.987 | 0.926 |
| CN(C)S(=O)(=O)N(SC(F)(Cl)Cl)c1ccccc1 | 1.13 | 1.01 | 1.03 | 0.998 | 1.2 | 1.01 | 1.03 | 0.989 | 1.01 | 0.98 |
| O=P(Oc1ccccc1)(Oc1ccccc1)Oc1ccccc1 | 0.805 | 0.898 | 0.958 | 0.96 | 0.755 (active) | 0.901 | 0.923 | 0.919 | 1 | 1.02 |
| CC(C)c1ccc(NC(=O)N(C)C)cc1 | 1.04 | 0.978 | 0.987 | 1.02 | 0.937 | 1.02 | 1.02 | 1.18 | 0.995 | 0.947 |
| CC(C)OC(=O)C(C(=O)OC(C)C)=C1SCCS1 | 1.07 | 0.993 | 1.01 | 0.995 | 0.955 | 0.974 | 1.01 | 1.04 | 1.02 | 0.984 |
| Cc1ccn2nc(S(=O)(=O)Nc3c(F)cccc3F)nc2n1 | 1.04 | 0.968 | 0.986 | 0.957 | 0.955 | 0.985 | 1.06 | 1.03 | 1.03 | 0.945 |
| COc1cccc(C(=O)NN(C(=O)c2cc(C)cc(C)c2)C(C)(C)C)c1C | 1.14 | 0.966 | 0.996 | 0.933 | 0.951 | 0.986 | 0.958 | 0.975 | 0.969 | 0.92 |
| ClC1=C(Cl)[C@]2(Cl)[C@@H]3[C@H]4C[C@H]([C@@H]5O[C@H]45)[C@@H]3[C@@]1(Cl)C2(Cl)Cl | 0.861 | 0.979 | 0.864 | 0.958 | 0.773 | 0.925 | 0.709 (active) | 0.962 | 1 | 0.936 |
| CC/C(=N\OC/C=C/Cl)C1=C(O)CC(C2CCOCC2)CC1=O (stereo not given) | 1.04 | 0.993 | 1.03 | 1 | 1.03 | 1.02 | 0.985 | 1.37 | 1.01 | 1.03 |
